Several values for one entry are separate records, joined by “and”; a condition that tells them apart may be missing. Equal values may be shown once. Inconclusive results are not listed. Entries that show only a call come without a potency. Unmarked numbers belong to inactive results. Activity calls are given as the source filed them. Calls come from the whole dose curve; as a rule, active = well fitted curve in the direction sought with a large enough effect; inconclusive = small, poorly fitted or top-dose-only effect, or another doubt; inactive = no such curve, though single readings can be large; an effect the other way counts as inactive or inconclusive.
What was measured:
[1] = biological target: Cellular tumor antigen p53 (Homo sapiens) (UniProt P04637); assay: Primary qHTS for small molecule compounds that upregulate eGFP-tagged delta133p53alpha (in N-terminal) cells. (AID 2060322); details: NCI-H358 eGFP-delta133p53alpha fluorescence, 24 h; activation: active compounds read high; note: nearly all actives have a fitted effect of over 75% in size; note: potency is the fitted concentration of half-maximal effect;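 for activation: cells pre-induced with doxycycline then dosed without doxycycline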
Outline: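 NCI-H358 cells pre-induced 24 h with 10 ng/ml doxycycline for eGFP-delta133p53alpha, plated dox-free and exposed 24 h at 37C to titrated compounds. Fixed, Hoechst-stained; gated GFP peak intensity by laser scanning cytometry, normalized to DMSO (0%) and 57.5 uM 5-azacytidine (100%).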

[2] = biological target: Aldehyde dehydrogenase, mitochondrial (Homo sapiens) (UniProt P05091); assay: qHTS for Inhibitors of the Aldehyde Dehydrogenase Family (ALDH2) Primary screen (AID 2061308); details: ALDH2 enzyme inhibition qHTS, 1536-well; series mostly up to 56 µM; note: nearly all actives have a fitted effect of over 55% in size
[3] = biological target: Retinaldehyde dehydrogenase 3 (Homo sapiens) (UniProt P47895); assay: qHTS for Inhibitors of the Aldehyde Dehydrogenase Family (ALDH1A3) Primary screen (AID 2061315); details: ALDH inhibition qHTS; series mostly up to 56 µM

Chain of Cellular tumor antigen p53 (Homo sapiens) (P04637 whole entry, looked up): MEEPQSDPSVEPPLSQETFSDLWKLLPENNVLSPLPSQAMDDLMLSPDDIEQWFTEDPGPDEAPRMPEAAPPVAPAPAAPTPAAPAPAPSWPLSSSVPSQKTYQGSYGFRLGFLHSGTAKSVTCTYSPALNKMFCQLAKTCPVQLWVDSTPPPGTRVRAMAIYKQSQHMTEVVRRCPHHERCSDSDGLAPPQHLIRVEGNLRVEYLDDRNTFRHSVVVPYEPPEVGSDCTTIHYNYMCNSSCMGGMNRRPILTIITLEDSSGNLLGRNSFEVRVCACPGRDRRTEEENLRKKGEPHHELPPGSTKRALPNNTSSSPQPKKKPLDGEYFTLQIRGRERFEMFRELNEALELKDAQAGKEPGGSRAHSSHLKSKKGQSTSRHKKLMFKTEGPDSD

C=C1C(=O)OC2/C=C(\C)CC3C=C(CC/C=C(\C)CCC12)C(=O)O3 (stereo not drawn)
Potency [1]: 6.59 µM (active)
Potency [2]: inactive
Potency [3]: inactive

CC1=C2[C@@H]([C@H](C)CC[C@H]2/C=C(\C)C(=O)O)[C@H](O)C1
activation [1]: -10.7%
Potency [2]: inactive
Potency [3]: inactive

C/C(=C/CO)CC[C@@H]1[C@@](C)(O)CCC2C(C)(C)CCC[C@]21C (stereo partly drawn)
activation [1]: -7.14%
Potency [2]: inactive
Potency [3]: inactive

CC1(C=O)CC[C@]2(C(=O)O[C@@H]3O[C@H](CO)[C@@H](O)[C@H](O)[C@H]3O)CC[C@]3(C)C(=CCC4[C@@]5(C)C[C@H](O)[C@H](O[C@@H]6OC[C@@H](O)[C@H](O)[C@H]6O)[C@@](C)(CO)C5CC[C@]43C)C2C1 (stereo partly drawn)
activation [1]: 6.87%
Potency [2]: inactive
Potency [3]: inactive

C/C=C(\C)C(=O)OCC1OC(OCC2OC(OC3(CO)OC(CO)C(O)C3O)C(O)C(O)C2O)C(O)C(O)C1O (stereo not drawn)
activation [1]: -9.16%
Potency [2]: inactive
Potency [3]: inactive

CC(C)(OC1OC(CO)C(O)C(O)C1O)C1CCC(O)(CO)C2CC(O)C(C)(O)C2C1 (stereo not drawn)
activation [1]: -19.6%
Potency [2]: inactive
Potency [3]: inactive

CC1CC(=O)C2C(O)(C1)CC(O)C13OC1c1c(O)cccc1C(=O)C23O (stereo not drawn)
activation [1]: -1.53%
Potency [2]: inactive
Potency [3]: inactive

CN1C(=O)c2ccccc2-n2c(nc3ccccc3c2=O)[C@@]12O[C@H]2c1ccccc1
activation [1]: 13%
Potency [2]: inactive
Potency [3]: inactive

COc1c2c(c(CO)c3c1C(=O)OC3)OC1(C)CCC3(O)C(C)(C)OC(=O)CCC3(C)C1C2 (stereo not drawn)
activation [1]: -16%
Potency [2]: inactive
Potency [3]: inactive

COC1CCCC/C(C)=C/C2C=C(C)C(C)C3C(CC(C)C)NC(=O)C23C(=O)C1 (stereo not drawn)
activation [1]: -5.34%
Potency [2]: inactive
Potency [3]: inactive

CC(=O)OC[C@@]12[C@H](O)C[C@]3(C)C(=CCC4[C@@]5(C)CC[C@H](O[C@@H]6O[C@H](C(=O)O)[C@@H](O[C@@H]7O[C@H](CO)[C@@H](O)[C@H](O)[C@H]7O)[C@H](O)[C@H]6O[C@@H]6O[C@H](CO)[C@@H](O)[C@H](O)[C@H]6O)[C@](C)(CO)C5CC[C@]43C)[C@@H]1CC(C)(C)[C@@H](OC(C)=O)[C@@H]2O (stereo partly drawn)
activation [1]: -4.58%
Potency [2]: inactive
Potency [3]: inactive

COC(=O)/C=C/c1ccc(O[C@@H]2O[C@H](CO)[C@@H](O)[C@H](O)[C@H]2O)cc1
activation [1]: -8.04%
Potency [2]: inactive
Potency [3]: inactive

COc1cc(C)c(C(=O)O[C@@H]2[C@H](O)[C@@H](CO)O[C@H]2n2ccc(=O)[nH]c2=O)c(OC)c1
activation [1]: -5.34%
Potency [2]: inactive
Potency [3]: inactive

CC1(C)CC[C@]2(C(=O)O[C@@H]3O[C@H](CO)[C@@H](O)[C@H](O)[C@H]3O)CC[C@]3(C)C(=CCC4[C@@]5(C)CC[C@H](O[C@@H]6O[C@H](C(=O)O)[C@H](O)[C@H](O)[C@H]6O)C(C)(C)C5CC[C@]43C)[C@@H]2C1 (stereo partly drawn)
activation [1]: -2.68%
Potency [2]: inactive
Potency [3]: inactive

O=C1NC2CCCCN2C12CCN(CCCN1c3ccccc3CCc3ccc(Cl)cc31)CC2 (stereo not drawn)
Potency [1]: 13.5 µM (active)
Potency [2]: inactive
Potency [3]: inactive

COc1ccc(C2(O)CCC(N3CC[C@@H](NC(=O)CNC(=O)c4cccc(C(F)(F)F)c4)C3)CC2)cn1 (stereo partly drawn)
activation [1]: 19.6%
Potency [2]: inactive
Potency [3]: inactive

COc1cc(C)c(C(=O)OC2C(C)OC(OC3CCC(C)C4C3C=C(C)C3/C(C)=C\CC/C(C)=C/C5(C)C=C(C(=O)O)C(C)CC56OC(=O)/C(=C(\O)C34C)C6=O)C(O)C2O)c(OC)c1 (stereo not drawn)
activation [1]: 10.7%
Potency [2]: inactive
Potency [3]: inactive

C/C=C(/COC(=O)/C(C)=C/C)C(=O)OC(CC)c1ccc(OC)c(OC)c1 (stereo not drawn)
activation [1]: -15.2%
Potency [2]: inactive
Potency [3]: inactive

Cc1nnsc1C(=O)Nc1ccc(-n2nc(C(F)(F)F)cc2C(F)(F)F)cc1
activation [1]: 1.43%
Potency [2]: inactive
Potency [3]: inactive

C=C1C(=O)OC2/C=C(\CO)CC/C=C(\C=O)C(OC)C(OC(=O)C(C)CC)C12 (stereo not drawn)
activation [1]: -6.11%
Potency [2]: inactive
Potency [3]: inactive

CCC(C)CC(=O)OC1C(=O)C(CO)=CC(O)C1C(C)C (stereo not drawn)
Potency [1]: 23.9 µM (active)
Potency [2]: inactive
Potency [3]: inactive

O=C(NC[C@H]1CN(c2ccc(N3CCOCC3=O)cc2)C(=O)O1)c1ccc(Cl)s1
activation [1]: 5.25%
Potency [2]: inactive
Potency [3]: inactive

CCOC(=O)C1(CCOc2ccccc2)CCN(Cc2ccc(O)c(Cl)c2)CC1
activation [1]: 3.67%
Potency [2]: inactive
Potency [3]: inactive

CC1(C)CC[C@]2(C(=O)O)CC[C@]3(C)C(=CCC4[C@@]5(C)C[C@@H](O)[C@H](O)C(C)(C)C5CC[C@]43C)[C@@H]2[C@@H]1O (stereo partly drawn)
activation [1]: -0.893%
Potency [2]: inactive
Potency [3]: inactive

C/C=C/C=C/C=C/C(=O)OC1C=C2C(O)OC(=O)[C@]2(O)[C@@]2(C)CCCC(C)(C)[C@H]12 (stereo partly drawn)
activation [1]: -2.29%
Potency [2]: inactive
Potency [3]: inactive

CC[C@H](C)/C=C(C)/C=C/C1=CC2=C(Cl)C(=O)[C@](C)(O)[C@H](OC(C)=O)[C@H]2CO1
Potency [1]: 14.8 µM (active)
Potency [2]: inactive
Potency [3]: inactive

COc1cc(NS(=O)(=O)c2ccc(N)cc2)nc(C)n1
activation [1]: -15.9%
Potency [2]: inactive
Potency [3]: inactive

C[C@@H]1O[C@@H](O[C@H]2[C@H](O[C@H]3[C@H](O[C@H]4CC[C@@]5(C)C(CC[C@]6(C)C5CC=C5[C@@H]7CC(C)(C)CC[C@]7(C(=O)O[C@@H]7O[C@H](CO)[C@@H](O[C@@H]8O[C@@H](C)[C@H](O)[C@@H](O)[C@H]8O)[C@H](O)[C@H]7O)CC[C@]56C)C4(C)C)OC[C@H](O)[C@@H]3O)O[C@H](CO)[C@@H](O)[C@@H]2O)[C@H](O)[C@H](O)[C@H]1O (stereo partly drawn)
activation [1]: 7.14%
activity change, negative = inhibition [2]: 3.25% [at 11.2 µM]
activity change, negative = inhibition [3]: -3.58% [at 11.2 µM]

CC(C)c1ccc2c(c1)C(=O)CC1[C@@](C)(C(=O)O)CCC[C@]21C (stereo partly drawn)
activation [1]: -2.68%
Potency [2]: inactive
Potency [3]: inactive

Cc1ccc(-c2ncc[nH]2)cc1NC(=O)c1ccc(OCc2ccccn2)cc1
activation [1]: -2.86%
Potency [2]: inactive
Potency [3]: inactive

CO[C@H]1O[C@@H]2O[C@]3(C)CC[C@H]4[C@H](C)CC[C@@H]([C@H]1C)[C@@]24OO3
activation [1]: 10.3%
Potency [2]: inactive
Potency [3]: inactive

C=C1CCC2C(C)(C(=O)O)CCCC2(C)C1CC/C(=C\CO)CO (stereo not drawn)
activation [1]: 3.57%
Potency [2]: inactive
Potency [3]: inactive

COc1ccc(-c2ccccc2)cc1NS(=O)(=O)c1cc(Cl)cc(Cl)c1O
activation [1]: -8.33%
Potency [2]: inactive
Potency [3]: inactive

CCCCCOc1ccc(C2SC(=O)NC2=O)cc1OCC (stereo not drawn)
activation [1]: 2.33%
Potency [2]: inactive
Potency [3]: inactive

CC1CCC2(C)C(CC(O)C(O)C23CO3)C1(C)CCC1=CC(=O)OC1O (stereo not drawn)
activation [1]: -12.2%
Potency [2]: inactive
Potency [3]: inactive

CC1C/C=C/C=C\CCCCC(O)C/C=C/C(=O)O1 (stereo not drawn)
activation [1]: -17.9%
Potency [2]: inactive
Potency [3]: inactive

CC1CC(=O)C2=C(C1)C1OC1C1(O)C2C(=O)c2cccc(O)c2C1O (stereo not drawn)
activation [1]: 4.58%
Potency [2]: inactive
Potency [3]: inactive

C=C1C[C@H](O)[C@@H](O)[C@@]2(C)C1[C@@H](O)[C@H]1OC(=O)C3[C@@H](C)[C@@H](O)[C@H](O)C2[C@]31C (stereo partly drawn)
activation [1]: 0.763%
Potency [2]: inactive
Potency [3]: inactive

CC(C)=CCC/C(C)=C/CO[C@@H]1O[C@H](CO[C@@H]2OC[C@](O)(CO)[C@H]2O)[C@@H](O)[C@H](O)[C@H]1O
activation [1]: 2.29%
Potency [2]: inactive
Potency [3]: inactive

COC1=CC(=O)CC(C)C12Oc1cc(OC)cc(O)c1C2=O (stereo not drawn)
activation [1]: 16.8%
Potency [2]: inactive
Potency [3]: inactive

C=C1CCC2C(OC(=O)C2(O)COC(C)=O)C2C(=C)C(O)CC12 (stereo not drawn)
activation [1]: -3.82%
Potency [2]: inactive
Potency [3]: inactive

C[C@@H]1CCC2C(C)(C)[C@H](O)CC[C@]2(C)[C@@]12Cc1c(O)cc3c(c1O2)CN(CCO)C3=O (stereo partly drawn)
activation [1]: 11.5%
Potency [2]: inactive
Potency [3]: inactive

CC(=C\C(C)O)/C=C(\C)C(=O)CC1CC(CC(N)=O)CC(=O)O1 (stereo not drawn)
activation [1]: -16.8%
Potency [2]: inactive
Potency [3]: inactive

CC(=O)O[C@@H]1[C@H](O[C@@H]2OC[C@](O)(CO)[C@H]2O)[C@@H](O[C@@H]2O[C@@H](C)[C@H](O)[C@@H](O)[C@H]2O)[C@H](OC(=O)[C@]23CCC(C)(C)C[C@H]2C2=CCC4[C@@]5(C)C[C@H](O)[C@H](O[C@@H]6O[C@H](C(=O)O)[C@@H](O)[C@H](O)[C@H]6O)[C@@](C)(C(=O)O)C5CC[C@@]4(C)[C@]2(C)CC3)O[C@@H]1C (stereo partly drawn)
activation [1]: 18.3%
Potency [2]: inactive
Potency [3]: inactive

CN(CC1COCCO1)S(=O)(=O)Nc1ccc2ccc3ncc(-c4cnn(C)c4)cc3c(=O)c2c1 (stereo not drawn)
activation [1]: 0.893%
Potency [2]: inactive
Potency [3]: inactive

Nc1nc2c(ncn2[C@@H]2O[C@@H]3COP(=O)(O)O[C@H]3[C@H]2O)c(=O)[nH]1
activation [1]: 12.3%
Potency [2]: inactive
Potency [3]: inactive

O=C1NC(Cc2c[nH]c3ccccc23)C(=O)NC1Cc1c[nH]c2ccccc12 (stereo not drawn)
activation [1]: 14.5%
Potency [2]: inactive
Potency [3]: inactive

COC(=O)c1cc(OC)cc(OC)c1C(=O)c1c(OC)cc2c(c1O)C1CCCC(C)(O2)O1 (stereo not drawn)
activation [1]: 14.5%
Potency [2]: inactive
Potency [3]: inactive

NCCCC[C@H](NC(=O)[C@@H]1Cc2ccccc2CN1C(=O)CCC(=O)c1ccccc1)C(=O)NCC(c1ccccc1)c1ccccc1
activation [1]: -6.33%
Potency [2]: inactive
Potency [3]: inactive

Nc1nc(Cl)nc2c1ncn2C1OC(CO)C(O)C1F (stereo not drawn)
activation [1]: 0%
Potency [2]: inactive
Potency [3]: inactive

CC1(C)O[C@H]2CC(=O)OC[C@]23[C@H]2CC[C@@]4(C)[C@H](c5ccoc5)OC(=O)[C@H]5O[C@]54[C@]2(C)C(=O)C[C@@H]13
activation [1]: -25.4% and 64.1% and 3.82%
Potency [2]: inactive
Potency [3]: inactive
